This is an account of results in PubChem BioAssay AID1508648 (National Center for Advancing Translational Sciences (NCATS), 2021).

Inconclusive results are not listed. Entries that show only a call come without a potency. The source made the active and inactive calls. Calls follow the shape of the dose curve; as a rule, active = well fitted cell-killing curve with a large enough effect; inconclusive = small, poorly fitted or top-dose-only effect, or effect the other way; inactive = flat fitted curve, though single readings scatter.

The assay in a line: Cell viability assay in S16 Pmp22-HiBiT cells - Confirmatory screen. The following applies: S16 Schwann Pmp22-HiBiT viability, CellTiter-Glo, 24 h; series mostly up to 27.9 µM. The source says:
Assay Provider: Jim Inglese Ph.D. National Center for Advancing Translational Science, National Institutes of Health, Rockville, MD CMT is a heterogeneous group of neurological disorders that affect approximately 1 in 2,500 people. In particular, the most common form of CMT, CMT1A is genetically linked to the duplication of the PMP22 gene which leads to Schwann cell overexpression, thus manifesting itself as a typical case of dose-sensitive diseases. To identify small molecule compounds that can mediate the expression of PMP22 we developed a phenotypic assay screening strategy by utilizing genome editing techniques to construct Schwann cell lines containing novel reporter technology to monitor the transcriptional or translational regulation of PMP22. For high sensitivity we use a bioluminescent reporter system embedded in the 3' UTR of the PMP22 gene (S16(c9) Pmp22-F2sN) to identify compounds that inhibit gene expression. […] We can further discriminate the effect of all transcriptionally active molecules on PMP22 translation or stability with an assay that incorporates a short NLuc peptide (HiBiT) at the C-terminus of expressed PMP22 (S16(f8) PMP22-HiBiT) allowing alpha complementation and luminescence detection of membrane-associated PMP22 protein. These assays were screened against the NCATS Sytravon Library Collection. Miniaturization of these assays to 1536-well plate format for quantitative high throughput screening (qHTS) yielded rich data sets immediately from the qHTS assay (S16(c9) Pmp22-F2sN), when compared with data from a cell viability assay (Cell TiterGlo) to identify compounds that decreased the output signals through cellular toxicity to streamline the selection process of actives for subsequent characterization using the HiBiT assay (S16(f8) PMP22-HiBiT).
Cell viability assay in S16 Pmp22-HiBiT cells PROTOCOL TABLE (format as described by Inglese J, Shamu CE and Guy RK. 2007) SEQUENCE No. (e.g., 1, 2, 3, etc.); PARAMETER (e.g., Cells, Incubation, Reagent, etc.); VALUE and DESCRIPTION. 1. Cells. Add 500-1,000 cells in 4 uL in growth media (DMEM High Glucose, No Phenol Red media + 10% heat-inactivated FBS + 1% Pen/Strep supplemented media) per well into Greiner 1536-well white/solid bottom high base, TC-treated plates. 2. Compounds. Library compounds and controls added at 23nL per well, transferred by Pin Tool. 3. Incubation. Incubate plates at 37C, 5% CO2, 95% RH for 24 h. 4. Reagent. Add 3uL CellTiter-Glo per well of Greiner 1536-well plates. 5. Incubation. Incubate plates at room temperature for 15 min., protect from light. 6. Detector. Luminescence measured using CCD-based camera (Viewlux). NOTES (numbers refer to Sequence numbers above; values are from representative experiments) 6. Luminescence Read: Clear filter; Exposure = 1 sec, Gain = High, Speed = Slow, Binning = 2X REFERENCES: 1. Inglese J, Shamu CE and Guy RK, Reporting data from high throughput screening of small molecule libraries, Nature Chemical Biology, 2007, 3(8): 438-441. doi.org/10.1038/nchembio0807-438 2. Yasgar A, Shinn P, Jadhav A, Auld DS, Michael S, Zheng W, Austin CP, Inglese J and Simeonov A, Compound Management for Quantitative High-Throughput Screening. J. Assoc. Lab. Auto., 2008, 13: 79-89. doi: 10.1016/j.jala.2007.12.004
A general note: With HiBiT, luminescence reflects the tagged protein that the partner subunit can reach.
Turning to `COC(=O)c1ccccc1NC(=O)c1nc(S(=O)(=O)Cc2cccc(C)c2)ncc1Cl`, the Potency entry is “inactive”.
On to `COc1ccccc1Nc1nn2c(=O)c3ccc(C(=O)Nc4ccc(F)cc4)cc3nc2s1`, for which the Potency is 7.24 µM (active).
As to `COc1ccc(NC(=O)c2oc3ccccc3c2NC(=O)Cc2ccc(F)cc2)c(OC)c1`, the Potency entry is “inactive”.
Take `O=C(Cn1c(-c2cccs2)cc2cc(F)ccc21)NCCCN1CCN(c2ccc(F)cc2)CC1`: the Potency entry is “inactive”.
Turning to `COc1ccc(Cl)cc1NC(=O)CCCS(=O)(=O)c1nc(-c2ccc(OC)c(OC)c2)cc(C(F)(F)F)n1`, the Potency was 6.45 µM (active).
Take `CCOc1cc(CNc2ccc(O)cc2)cc(Br)c1OCc1ccccc1`: the Potency result is “inactive”.
For `CCCCCS(=O)(=O)c1oc(-c2cccs2)nc1S(=O)(=O)c1ccc(C)cc1`, the Potency was 18.2 µM (active).
